Results filed as inconclusive are left out. A call without a number means that no potency is given here. Unmarked numbers belong to inactive results. Activity calls are given as the source filed them. Calls follow the shape of the dose curve; as a rule, active = well fitted curve in the direction sought with a large enough effect; inconclusive = small, poorly fitted or top-dose-only effect, or another doubt; inactive = no such curve, though single readings can be large; an effect the other way counts as inactive or inconclusive.
Tests used:
[1] = target: Rap guanine nucleotide exchange factor 3 (Homo sapiens) (UniProt O95398); test: Confirmatory qHTS for agonist of cAMP-regulated guanine nucleotide exchange factor 3 (EPAC1) (AID 1645881);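 also: EPAC1 catalysed release of BODIPY-GDP from Rap1B seen as fluorescence loss; nearly all actives have a fitted effect of over 75% in size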
Chain of Rap guanine nucleotide exchange factor 3 (Homo sapiens) (O95398 whole entry, looked up): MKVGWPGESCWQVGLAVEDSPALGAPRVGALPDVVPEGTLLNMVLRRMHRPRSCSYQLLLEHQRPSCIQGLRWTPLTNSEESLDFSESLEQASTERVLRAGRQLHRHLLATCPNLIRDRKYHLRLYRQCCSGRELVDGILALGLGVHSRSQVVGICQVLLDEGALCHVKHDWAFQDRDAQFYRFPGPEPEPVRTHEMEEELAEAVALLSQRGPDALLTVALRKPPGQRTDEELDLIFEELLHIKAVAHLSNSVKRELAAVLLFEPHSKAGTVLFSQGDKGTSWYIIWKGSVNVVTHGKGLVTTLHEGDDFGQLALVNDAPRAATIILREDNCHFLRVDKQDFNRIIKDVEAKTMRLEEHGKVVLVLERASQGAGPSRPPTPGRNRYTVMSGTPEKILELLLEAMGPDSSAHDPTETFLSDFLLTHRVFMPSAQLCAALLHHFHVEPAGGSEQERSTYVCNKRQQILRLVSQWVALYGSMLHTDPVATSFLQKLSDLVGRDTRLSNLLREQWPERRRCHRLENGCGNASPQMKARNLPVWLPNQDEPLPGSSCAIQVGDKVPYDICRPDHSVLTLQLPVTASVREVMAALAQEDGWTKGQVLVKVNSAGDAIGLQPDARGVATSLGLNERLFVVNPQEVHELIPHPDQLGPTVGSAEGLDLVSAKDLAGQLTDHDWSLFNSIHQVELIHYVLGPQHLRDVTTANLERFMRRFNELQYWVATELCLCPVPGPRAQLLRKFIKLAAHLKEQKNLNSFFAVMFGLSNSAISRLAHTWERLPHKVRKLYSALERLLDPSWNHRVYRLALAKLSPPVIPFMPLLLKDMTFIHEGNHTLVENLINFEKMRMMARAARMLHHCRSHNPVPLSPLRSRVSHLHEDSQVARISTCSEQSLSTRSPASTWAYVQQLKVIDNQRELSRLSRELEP

[2] = target: Rap guanine nucleotide exchange factor 4 (Homo sapiens) (UniProt Q8WZA2); test: Confirmatory qHTS for agonist of cAMP-regulated guanine nucleotide exchange factor 4 (EPAC2) (AID 1645884);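 also: nucleotide exchange releases bodipy-GDP from Rap1 and this lowers its fluorescence; nearly all actives have a fitted effect of over 65% in size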
Chain of Rap guanine nucleotide exchange factor 4 (Homo sapiens) (Q8WZA2 whole entry, looked up): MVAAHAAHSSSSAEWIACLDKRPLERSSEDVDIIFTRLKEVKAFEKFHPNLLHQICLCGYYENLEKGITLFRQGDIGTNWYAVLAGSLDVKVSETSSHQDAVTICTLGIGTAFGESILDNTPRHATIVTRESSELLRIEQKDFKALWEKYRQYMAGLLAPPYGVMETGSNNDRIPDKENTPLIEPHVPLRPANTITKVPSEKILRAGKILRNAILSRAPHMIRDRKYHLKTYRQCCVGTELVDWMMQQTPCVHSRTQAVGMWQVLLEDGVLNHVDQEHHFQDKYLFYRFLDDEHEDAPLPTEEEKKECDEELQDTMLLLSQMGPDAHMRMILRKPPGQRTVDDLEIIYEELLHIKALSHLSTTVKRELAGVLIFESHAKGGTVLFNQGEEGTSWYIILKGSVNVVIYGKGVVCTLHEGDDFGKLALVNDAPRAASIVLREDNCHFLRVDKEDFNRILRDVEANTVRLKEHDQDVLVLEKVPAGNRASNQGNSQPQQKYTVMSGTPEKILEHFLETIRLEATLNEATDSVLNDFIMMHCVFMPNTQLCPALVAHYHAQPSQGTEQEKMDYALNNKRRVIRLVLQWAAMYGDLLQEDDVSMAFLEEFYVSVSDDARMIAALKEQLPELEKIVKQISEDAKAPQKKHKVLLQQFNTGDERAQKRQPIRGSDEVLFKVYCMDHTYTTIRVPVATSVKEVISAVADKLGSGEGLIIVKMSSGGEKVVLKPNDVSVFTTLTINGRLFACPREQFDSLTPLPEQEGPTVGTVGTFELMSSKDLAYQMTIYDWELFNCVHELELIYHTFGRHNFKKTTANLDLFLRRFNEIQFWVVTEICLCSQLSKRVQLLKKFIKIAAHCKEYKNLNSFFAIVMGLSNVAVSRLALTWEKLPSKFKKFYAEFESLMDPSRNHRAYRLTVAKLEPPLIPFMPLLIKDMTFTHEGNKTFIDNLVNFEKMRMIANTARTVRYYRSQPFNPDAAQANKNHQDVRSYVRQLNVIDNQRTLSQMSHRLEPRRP

[3] = target: Rap guanine nucleotide exchange factor 4 (Homo sapiens) (UniProt Q8WZA2); test: Confirmatory qHTS for antagonist of cAMP-regulated guanine nucleotide exchange factor 4 (EPAC2) (AID 1645885); also: nearly all actives have a fitted effect of over 25% in size; also: potency is read from the fitted curve at half-maximal effect
[4] = target: Rap guanine nucleotide exchange factor 3 (Homo sapiens) (UniProt O95398); test: Counterscreen qHTS for antagonist of cAMP-regulated guanine nucleotide exchange factor 3 (EPAC1) (AID 1645888);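 also: fluorescence loss as bound BODIPY-GDP is released from Rap1B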
Procedure, shortened: (§1)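 Measured: fluorescence of BODIPY-GDP bound to Rap1B, which falls as exchange proceeds. Conditions include 50 uM competing GDP, 5 and 30 min reads, and a later cAMP challenge for antagonist detection.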

[5] = target: Rap guanine nucleotide exchange factor 3 (Homo sapiens) (UniProt O95398); test: Counterscreen qHTS for agonist of cAMP-regulated guanine nucleotide exchange factor 3 (EPAC1) (AID 1645889); also: nearly all actives have a fitted effect of over 40% in size
Procedure, shortened: as §1

Row | SMILES | Potency [1] | Potency [2] | Potency [3] | Potency [4] | Potency [5] | outcome [3] | activation [5] | activation [2] | activity change, negative = inhibition [4]
1 | CC1=C(C(=O)OC(C)C)C(c2ccc(C)o2)C(C(=O)OC(C)C)=C(C)N1 | inactive | inactive | 30.1 µM (active) | inactive | inactive | – | – | – | –
2 | Cc1c(C(=O)OCC(C)C)[nH]c2c1C(=O)CC(c1ccco1)C2 (stereo not given) | inactive | inactive | inactive | inactive | inactive | – | – | – | –
3 | Cc1ccn2cc(-c3cccc(NC(=O)c4cccs4)c3)nc2c1 | inactive | inactive | inactive | inactive | inactive | – | – | – | –
4 | CSc1cccc(NC(=O)Cn2nnc(C(=O)NCCc3ccccc3)c2N)c1 | inactive | inactive | – | inactive | inactive | inactive [at 12.7 µM] | – | – | –
5 | COc1ccc(C(=O)c2nccc3ccccc23)cc1 | inactive | inactive | inactive | inactive | inactive | – | – | – | –
6 | COc1ccc(O)c(/C=N/NC(=O)c2ccc(N3CCCC3=O)cc2)c1 | inactive | inactive | inactive | inactive | inactive | – | – | – | –
7 | O=C(c1ccc2c(c1)CCCC2)N1CCN(c2nc3ccc(F)cc3s2)CC1 | inactive | inactive | inactive | inactive | inactive | – | – | – | –
8 | Oc1ccc(NCc2ccc(OCc3ccccc3)cc2)cc1 | inactive | inactive | inactive | inactive | – | – | 16.4% [at 30.8 µM] | – | –
9 | O=C(O)C1CC(c2ccc(F)cc2)=NO1 (stereo not given) | inactive | – | inactive | – | – | – | 21.8% [at 30.8 µM] | -14.9% [at 17.1 µM, percent relative to cAMP agonist control] | -15.4% [at 30.8 µM]
10 | O=C(N/N=C/c1ccc(-c2ccc(Cl)c(C(=O)O)c2)o1)c1cc2c(ccc3ccccc32)o1 | inactive | – | inactive | – | – | – | 12% [at 30.8 µM] | 0.332% [at 17.1 µM, percent relative to cAMP agonist control] | -35.1% [at 30.8 µM]
11 | O=C(O)C/C(=C\c1cc(Cl)c2c(c1)OCO2)c1nc2ccccc2s1 | inactive | – | inactive | – | – | – | -1.83% [at 30.8 µM] | -1.81% [at 17.1 µM, percent relative to cAMP agonist control] | -1% [at 30.8 µM]
12 | CC1CC2(NC(=O)NC2=O)C(C)CN1C (stereo not given) | inactive | inactive | inactive | inactive | inactive | – | – | – | –
13 | CCc1ccc2c(c1)NC(=O)C2(C)Cc1ccccc1OC (stereo not given) | inactive | inactive | inactive | inactive | inactive | – | – | – | –
14 | Cc1ccc2nc3sc(C(=O)Nc4c(C)[nH]c(=O)[nH]c4=O)c(N)c3cc2c1 | inactive | – | inactive | – | – | – | 5.21% [at 30.8 µM] | 4.59% [at 17.1 µM, percent relative to cAMP agonist control] | 2.13% [at 30.8 µM]
15 | COc1cccc(C(NC(C)=O)c2ccc3cccnc3c2O)c1 (stereo not given) | inactive | inactive | 19 µM (active) | inactive | inactive | – | – | – | –
16 | O=c1cc(-c2c(O)c3ccccc3n(Cc3ccccc3)c2=O)[nH][nH]1 | inactive | inactive | inactive | inactive | inactive | – | – | – | –
17 | O=C(CSc1nc2ccsc2c(=O)n1NC(=O)c1ccccc1)Nc1nccs1 | inactive | inactive | inactive | inactive | inactive | – | – | – | –
18 | O=Nc1c(O)c2ccccc2c2ccccc12 | inactive | – | inactive | – | – | – | 24.1% [at 30.8 µM] | 0.886% [at 17.1 µM, percent relative to cAMP agonist control] | -4.76% [at 30.8 µM]
19 | Cc1oc2c(cc(NS(=O)(=O)c3ccc(F)cc3)c3ccccc32)c1C(=O)O | inactive | inactive | 75.7 µM (active) | inactive | inactive | – | – | – | –
20 | COC(=O)c1ccc2nc(-c3ccc(OC)c(OC)c3)c(Cc3ccccc3)n2c1 | inactive | inactive | inactive | inactive | inactive | – | – | – | –
21 | CC(NC(=O)COc1ccccc1-c1ccccc1)c1ccccc1 (stereo not given) | inactive | inactive | inactive | inactive | inactive | – | – | – | –
22 | CCOC(=O)C(C)n1nc(-c2ccccc2)c2ccccc2c1=O (stereo not given) | inactive | inactive | inactive | inactive | inactive | – | – | – | –

Row | SMILES | Potency [1] | Potency [2] | Potency [3] | Potency [4] | Potency [5] | outcome [3] | activation [5] | activation [2] | activity change, negative = inhibition [4]
23 | Cc1ccc(C)c(S(=O)(=O)N2CCN(C(=O)CCNC(=O)c3ccc(Br)cc3)CC2)c1 | inactive | inactive | inactive | inactive | inactive | – | – | – | –
24 | Oc1ccccc1CNc1ccc(OC(F)(F)F)cc1 | inactive | inactive | inactive | inactive | inactive | – | – | – | –
25 | O=C(O)/C(=C\c1ccc(-c2ccc(F)cc2)o1)c1ccccc1 | inactive | inactive | inactive | inactive | inactive | – | – | – | –
26 | COc1cccc(C2CC(c3cccs3)=NN2C(=O)c2ccco2)c1O (stereo not given) | inactive | – | inactive | – | – | – | 8.43% [at 30.8 µM] | 3.1% [at 17.1 µM, percent relative to cAMP agonist control] | -12.7% [at 30.8 µM]
27 | CCOc1ccc2nc(NC3=NC(c4ccc(OC)cc4)CC(=O)N3)nc(C)c2c1 (stereo not given) | inactive | – | inactive | – | – | – | 10.5% [at 30.8 µM] | 2.86% [at 17.1 µM, percent relative to cAMP agonist control] | -8.36% [at 30.8 µM]
28 | Cc1ccccc1NC(=O)CN1C(=O)N/C(=C\c2ccccc2OCc2ccc(C(=O)O)cc2)C1=O | inactive | inactive | 53.6 µM (active) | inactive | inactive | – | – | – | –
29 | CCc1ccc(N=C2NC(=O)/C(=C/c3cc(Br)c(OCC(=O)O)c(OC)c3)S2)cc1 | inactive | – | inactive | – | – | – | 15.5% [at 30.8 µM] | -6.04% [at 17.1 µM, percent relative to cAMP agonist control] | -19.5% [at 30.8 µM]
30 | CC(=O)NS(=O)(=O)c1ccc(Nc2ccc([N+](=O)[O-])c3nonc23)cc1 | inactive | – | inactive | – | – | – | 1.5% [at 30.8 µM] | 14.6% [at 17.1 µM, percent relative to cAMP agonist control] | -18.4% [at 30.8 µM]
31 | CCCc1nc2c(=O)n(C)c(=O)nc-2n(C)n1 | inactive | inactive | inactive | inactive | inactive | – | – | – | –
32 | COc1cc2c(c(OC)c1OC)-c1c(cc(OC)c(OC)c1OC)C[C@H](C)[C@H](C)C2 | inactive | – | inactive | – | – | – | 23.6% [at 30.8 µM] | 7.13% [at 17.1 µM, percent relative to cAMP agonist control] | -11.3% [at 30.8 µM]
33 | O=C(NCCc1c[nH]c2ccccc12)C(=O)Nc1cc2c3c(c1)CC(=O)N3CCC2 | inactive | inactive | inactive | inactive | inactive | – | – | – | –
34 | CCN(CC)C(=O)c1ccc2c(c1)N(Cc1ccc(C(F)(F)F)cc1)C(=O)c1ccccc1S2 | inactive | inactive | – | inactive | inactive | inactive [at 12.7 µM] | – | – | –
35 | O=C(O)COc1ccc(/C=N/NC(=O)c2ccc(-c3csc(Nc4ccc(Cl)cc4)n3)cc2)cc1 | inactive | inactive | inactive | inactive | inactive | – | – | – | –
36 | CCOC(=O)C(C(C)C)C(N)Cc1ccc(F)cc1 (stereo not given) | inactive | inactive | inactive | inactive | inactive | – | – | – | –
37 | O=C(C=Cc1ccccc1)c1c[nH]c2ccccc2c1=O | inactive | – | inactive | – | – | – | 9.21% [at 30.8 µM] | 5.37% [at 17.1 µM, percent relative to cAMP agonist control] | -25.8% [at 30.8 µM]
38 | COc1cc(-c2cc(OC)c3c(C)oc(C)c3c(=O)c2)ccc1OC(=O)c1ccc(C)cc1 | inactive | inactive | inactive | inactive | inactive | – | – | – | –
39 | CCOC(=O)C1=C(CC)OC(N)=C(C#N)C1c1ccc(F)cc1F (stereo not given) | inactive | inactive | inactive | inactive | inactive | – | – | – | –
40 | COc1ccccc1NC(=O)CSc1nc2sc(C)c(C)c2c(=O)n1C | inactive | – | inactive | – | – | – | 15.6% [at 30.8 µM] | 1.44% [at 17.1 µM, percent relative to cAMP agonist control] | -1.48% [at 30.8 µM]
41 | O=C(O)C(Cc1c[nH]c2ccccc12)NS(=O)(=O)c1ccc2ccccc2c1 (stereo not given) | inactive | inactive | inactive | inactive | inactive | – | – | – | –
42 | Cc1cccc(C)c1-n1cccc1/C=C1\SC(=S)N(c2cccc(C(=O)O)c2)C1=O | inactive | inactive | inactive | inactive | inactive | – | – | – | –
43 | CCCCC[C@@H](C)N1C[C@@H](COCc2ccccc2)Oc2cc(N3CC[C@H](O)C3)ccc2S1(=O)=O | inactive | – | inactive | – | – | – | 2.97% [at 30.8 µM] | -2.04% [at 17.1 µM, percent relative to cAMP agonist control] | -7.58% [at 30.8 µM]

— PubChem BioAssay (NCATS)
